The values that follow come from PubChem BioAssay (NCI).

Some test systems named below: SK-MEL-2 melanoma; EKVX NSCLC; SN12C renal; UO-31 renal; TK-10 renal; ACHN renal; A498 renal; CCRF-CEM leukemia; MOLT-4 leukemia; SR leukemia; RPMI-8226 leukemia; OVCAR-8 ovarian; OVCAR-5 ovarian; SK-OV-3 ovarian; IGROV1 ovarian; OVCAR-3 ovarian; HS 578T breast; NCI/ADR-RES ovarian; OVCAR-4 ovarian.
Holding throughout (assay): NCI-60 one-dose screen, 48 h (100 = growth as untreated, 0 = no growth, -100 = all killed)
Common to all, as to settings: 10 µM unless noted

About 83,000 compounds went through this panel and 20% of them were active in at least one assay; those are over-represented in the sample as a whole.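 A percent growth of 40 corresponds to 60% growth inhibition; 0 means no net growth; -100 means all cells died. Active threshold: below 10.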 Values without a mark were called inactive. Active and inactive are the calls of the source.

Turning to `O=c1ccccc(-c2ccc(-c3ccco3)cc2)c1O`, the growth is 19.9% in the experiment on SK-MEL-2 melanoma; 11.8% in the experiment on EKVX NSCLC; 11.3% in the experiment with SN12C renal; -12.2% (active) in the experiment with UO-31 renal; 33.5% with TK-10 renal; 9.23% (active) with ACHN renal. Also, the growth is 39% in the experiment on A498 renal; 5.03% (active) in the experiment with CCRF-CEM leukemia; 7.73% (active) in the experiment with MOLT-4 leukemia; 10% in the experiment with SR leukemia; 8.75% (active) with RPMI-8226 leukemia; 12.7% in the experiment with OVCAR-8 ovarian. Besides, the growth with OVCAR-5 ovarian was 54.9%; with SK-OV-3 ovarian, 18.2%; in the experiment on IGROV1 ovarian it was 12.9%; in the experiment with OVCAR-3 ovarian it was 28.8%; in the experiment with HS 578T breast it was 59.3%; in the experiment with NCI/ADR-RES ovarian, 12%.

For `CSc1ccc(-c2ccccc(=O)c2O)cc1`, the growth in the experiment with SK-MEL-2 melanoma is 15.2%; in the experiment on EKVX NSCLC, 11.5%; with SN12C renal it was 11.9%; in the experiment with UO-31 renal it was -17.8% (active); in the experiment with TK-10 renal, 33.4%; in the experiment on ACHN renal it was 6.58% (active). The growth is 36.2% in the experiment on A498 renal; 3.72% (active) with CCRF-CEM leukemia; 2.65% (active) in the experiment with MOLT-4 leukemia; 5.18% (active) with SR leukemia; 10.1% with RPMI-8226 leukemia; 14.6% in the experiment with OVCAR-8 ovarian. Further, the growth is 52.9% in the experiment on OVCAR-5 ovarian; 32.5% in the experiment with OVCAR-4 ovarian; 11.8% with SK-OV-3 ovarian; 12.7% with IGROV1 ovarian; 25.1% in the experiment on OVCAR-3 ovarian; 56.4% in the experiment with HS 578T breast. Moreover, in the experiment with NCI/ADR-RES ovarian, the growth is 5.46% (active).

For `C#CC(F)(F)[C@]1(O)CC[C@H]2[C@@H]3CCC4=CC(=O)CCC4=C3[C@@H](c3ccc(C4CC4)cc3)C[C@@]21C`, the growth in the experiment with SK-MEL-2 melanoma is 59.5%; in the experiment on EKVX NSCLC, -67.4% (active); in the experiment with SN12C renal it was 60.3%; in the experiment with UO-31 renal it was -84.8% (active); in the experiment on TK-10 renal, 99.8%; in the experiment with ACHN renal, 40.4%. Moreover, the growth is -5.83% (active) with A498 renal; -63% (active) with CCRF-CEM leukemia; -6.54% (active) in the experiment with MOLT-4 leukemia; -38.7% (active) with SR leukemia; -42.5% (active) in the experiment on RPMI-8226 leukemia; 24.8% with OVCAR-8 ovarian. The growth with OVCAR-5 ovarian was 9.97% (active); in the experiment with SK-OV-3 ovarian, -79.4% (active); with IGROV1 ovarian, -48.5% (active); with OVCAR-3 ovarian, -73.4% (active); in the experiment with HS 578T breast, 33.4%; in the experiment with NCI/ADR-RES ovarian, 11%.

For the compound `CC(=O)c1cc2c(N)c(C(=O)Nc3cccc4ccccc34)sc2nc1C`, the growth was 36.5% with SK-MEL-2 melanoma; 46.4% in the experiment with EKVX NSCLC; 40.9% in the experiment with SN12C renal; 42.9% with UO-31 renal; 56.2% with TK-10 renal; 47.6% in the experiment with ACHN renal. Besides, the growth in the experiment with A498 renal was 13.6%; in the experiment on CCRF-CEM leukemia it was 6.95% (active); with MOLT-4 leukemia, 24%; in the experiment with SR leukemia, 12.7%; in the experiment with RPMI-8226 leukemia it was 10.2%; in the experiment on OVCAR-8 ovarian, 21.5%. Also, the growth was 64% with OVCAR-5 ovarian; 59.6% in the experiment with OVCAR-4 ovarian; 26.8% in the experiment with SK-OV-3 ovarian; 34.7% with IGROV1 ovarian; -5.38% (active) in the experiment on OVCAR-3 ovarian; 16.3% with NCI/ADR-RES ovarian.

With `O=c1ccccc(-c2ccc(Br)cc2)c1O`, the growth in the experiment with SK-MEL-2 melanoma was 12%; in the experiment with EKVX NSCLC it was 6.92% (active); with SN12C renal, 6.62% (active); with UO-31 renal it was -10.6% (active); in the experiment with TK-10 renal, 21.5%; in the experiment on ACHN renal it was 6.35% (active). In addition, the growth with A498 renal was 31.7%; in the experiment with CCRF-CEM leukemia, 3.29% (active); with MOLT-4 leukemia, 5.09% (active); in the experiment on SR leukemia, 4.69% (active); in the experiment with RPMI-8226 leukemia, 9.5% (active); with OVCAR-8 ovarian, 13%. Further, the growth with OVCAR-5 ovarian was 54.9%; in the experiment on SK-OV-3 ovarian it was 19.7%; in the experiment with IGROV1 ovarian, 12.4%; in the experiment with OVCAR-3 ovarian it was 25.8%; in the experiment with HS 578T breast, 51.8%; in the experiment with NCI/ADR-RES ovarian, 7.78% (active).

Consider `CN(C)c1ccc(N=Nc2ccccn2)c(O)c1`, for which the growth was 27.1% in the experiment on SK-MEL-2 melanoma; 17% in the experiment on EKVX NSCLC; 11.3% in the experiment on SN12C renal; -8.47% (active) with UO-31 renal; 38.9% with TK-10 renal; 6.69% (active) in the experiment with ACHN renal. In addition, the growth is 48.2% in the experiment on A498 renal; 2.26% (active) in the experiment with CCRF-CEM leukemia; 2.31% (active) in the experiment with MOLT-4 leukemia; 3.79% (active) with SR leukemia; 16.2% in the experiment on RPMI-8226 leukemia; 16% with OVCAR-8 ovarian. Also, the growth was 68.6% with OVCAR-5 ovarian; 28.3% in the experiment on OVCAR-4 ovarian; 19.5% in the experiment on SK-OV-3 ovarian; 14.9% with IGROV1 ovarian; 33.2% in the experiment on OVCAR-3 ovarian; 60.9% in the experiment on HS 578T breast. Also, the growth in the experiment with NCI/ADR-RES ovarian is 12.4%.

Turning to `Oc1ccccc1-c1nnc(CNc2ccc(Cl)cc2)o1`, the growth in the experiment with SK-MEL-2 melanoma was 30.1%; in the experiment with EKVX NSCLC, 38.9%; in the experiment on SN12C renal, 40.6%; in the experiment on UO-31 renal, 19%; in the experiment on TK-10 renal, 44.7%; with ACHN renal, 12.7%. Besides, the growth in the experiment with A498 renal was 77.9%; in the experiment on CCRF-CEM leukemia, 11.8%; with MOLT-4 leukemia, 15.5%; with SR leukemia, 10.4%; in the experiment on RPMI-8226 leukemia, 23.4%; in the experiment on OVCAR-8 ovarian, 18.6%. For the same compound, the growth was 64% in the experiment on OVCAR-5 ovarian; 34.2% in the experiment with OVCAR-4 ovarian; 19.5% with SK-OV-3 ovarian; 26.1% in the experiment with OVCAR-3 ovarian; 13.4% with NCI/ADR-RES ovarian.

For the compound `COc1cc2c(cc1-c1c(C)noc1C)ncc1nc(C3CCCC3)n([C@H](C)COC(F)F)c12`, the growth in the experiment with SK-MEL-2 melanoma was 67.8%; in the experiment with EKVX NSCLC, 44.2%; with SN12C renal it was 57.3%; with UO-31 renal, -30% (active); with TK-10 renal, 30.6%; in the experiment with ACHN renal, 32.9%. Further, the growth with A498 renal is -27.3% (active); in the experiment with CCRF-CEM leukemia it was 48.7%; in the experiment with MOLT-4 leukemia, 42.3%; in the experiment with SR leukemia, 18.7%; with RPMI-8226 leukemia, 14.7%; in the experiment on OVCAR-8 ovarian, 38.6%. For the same compound, the growth is 78% with OVCAR-5 ovarian; 40.9% in the experiment on OVCAR-4 ovarian; 7.48% (active) in the experiment on SK-OV-3 ovarian; 42.1% in the experiment on IGROV1 ovarian; 36.5% with OVCAR-3 ovarian; 11% in the experiment on HS 578T breast. Further, the growth in the experiment on NCI/ADR-RES ovarian is 35.5%.

As for `CCNC(=O)Oc1ccc(/C(=C(\C)c2ccc(Cl)cc2)c2ccc(OCCN(CC)CC)cc2)cc1`, the growth was 38.1% in the experiment on SK-MEL-2 melanoma; 60.1% in the experiment with EKVX NSCLC; 66.1% in the experiment with SN12C renal; 25.8% with UO-31 renal; 80.4% in the experiment with TK-10 renal; 71.3% with ACHN renal. Further, the growth in the experiment on A498 renal is 85.5%; with CCRF-CEM leukemia, 16.4%; in the experiment with MOLT-4 leukemia, 7.99% (active); in the experiment with SR leukemia, -26.8% (active); with RPMI-8226 leukemia, -11.4% (active); with OVCAR-8 ovarian, 64.8%. For the same compound, the growth is 85.9% in the experiment on OVCAR-5 ovarian; 40.5% in the experiment with OVCAR-4 ovarian; 61.5% in the experiment on SK-OV-3 ovarian; 49.2% in the experiment on IGROV1 ovarian; 53.9% with OVCAR-3 ovarian; 47.1% in the experiment on HS 578T breast. Besides, in the experiment on NCI/ADR-RES ovarian, the growth was 57.3%.
